For nine compounds, growth results are on record in PubChem BioAssay (NCI).

Common to all, as to experiment: NCI-60 one-dose screen, 48 h (100 = growth as untreated, 0 = no growth, -100 = all killed)
Assay [1] has as its system SK-MEL-2 melanoma. The conditions noted are these: 10 µM unless noted.
Assay [2] concerns SN12C renal. The settings on record: 10 µM unless noted.
Assay [3] relates to UO-31 renal. The settings on record: 10 µM unless noted.
In assay [4] the test system is TK-10 renal. The settings on record: 10 µM unless noted.
For assay [5], the system named is CCRF-CEM leukemia. The settings on record: 10 µM unless noted.
The subject of assay [6] is MOLT-4 leukemia. The settings on record: 10 µM unless noted.
In assay [7] the test system is SR leukemia. The conditions noted are these: 10 µM unless noted.
Assay [8] deals with RPMI-8226 leukemia. The conditions noted are these: 10 µM.
Assay [9] concerns OVCAR-8 ovarian. The conditions noted are these: 10 µM unless noted.
Assay [10] has as its system OVCAR-5 ovarian. The settings on record: 10 µM unless noted.
For assay [11], the system named is OVCAR-4 ovarian. The settings on record: 10 µM unless noted.
The subject of assay [12] is SK-OV-3 ovarian. The conditions noted are these: 10 µM.
Assay [13] has as its system IGROV1 ovarian. The conditions noted are these: 10 µM unless noted.
In assay [14] the test system is OVCAR-3 ovarian. The conditions noted are these: 10 µM unless noted.
The test system of assay [15] is NCI/ADR-RES ovarian. The conditions noted are these: 10 µM unless noted.
Assay [16] deals with CAKI-1 renal. The settings on record: 10 µM unless noted.
The subject of assay [17] is A498 renal. The conditions noted are these: 10 µM unless noted.
Assay [18] has as its system HS 578T breast. The conditions noted are these: 10 µM unless noted.
The subject of assay [19] is ACHN renal. The settings on record: 10 µM unless noted.

Each structure is given as a SMILES string. The panel holds about 83,000 compounds, 20% with a hit somewhere; the sample as a whole holds those more often.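 Cell lines were cultured in 96-well plates, exposed to a single compound concentration, and assessed for percent growth 48 hours later.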 A number with no mark means an inactive call. Calls of active or inactive are those of the source. The calls were made as follows: active = growth percent below 10; inactive = the rest.

In the case of `COc1ccc(OC2=C(C#N)C(=N)N3c4ccccc4Sc4ccccc4C3N2)cc1` (centres undefined), the growth was 130% in assay [1]; 94.3% in assay [2]; 59.5% in [3]; 120% in [4]; 80.9% in assay [5]; 139% in [6]. Moreover, the growth in [7] was 104%; in assay [8], 88%; in assay [9], 102%; in assay [10], 102%; in [11], 112%; in assay [12], 79.3%. The results for the growth in [13], in [14] and in assay [15] were 63%, 92.1% and 85.2%, respectively.
As for `CCCCCn1c(=N)n(CC(O)COc2cccc(C)c2)c2ccccc21` (centres undefined), the growth is -34.1% (active) in assay [1]; 12% in [2]; 0.645% (active) in assay [3]; 21.4% in [4]; 7.06% (active) in [16]; -3.77% (active) in [17]. Besides, the growth in [5] was 8.45% (active); in assay [6] it was 1.95% (active); in assay [7] it was 2.12% (active); in assay [8], -10.8% (active); in [9], 20.9%; in assay [10], 61.7%. Besides, the growth was 6.79% (active) in assay [11]; 13.1% in [12]; 28.1% in [13]; 7.4% (active) in assay [14]; -0.161% (active) in assay [18]; 3.77% (active) in [15].
As for `C=C[C@H]1C[C@@H]2C[C@@H]3[C@H]4C/C=C\C(=O)NCCCC5NC(=O)C(=C(O)/C=C/[C@@H]4CC(=O)[C@H]3[C@@H]2[C@H]1C)C5=O` (some centres undefined), the growth is -54% (active) in assay [1]; -60.7% (active) in assay [2]; -87.4% (active) in [3]; -94.5% (active) in [4]; 29% in assay [16]; -93.5% (active) in assay [17]. Moreover, the growth in [6] is -68.9% (active); in [7], -55.9% (active); in assay [8], -54.5% (active); in [9], -84.7% (active); in [10], -92.7% (active); in [11], -78.1% (active). Also, the values for the growth in assay [12], in [13] and in assay [14] were -100% (active), -62.8% (active) and -95.3% (active), respectively.
For `Cc1ccc(S(=O)(=O)N(c2ccc(Cl)cc2)c2ccc(Br)cc2C(=O)O)cc1`, the growth in assay [1] was 107%; in [2], 99.4%; in [3] it was 91.4%; in [19], 105%; in [16], 102%; in [17] it was 111%. For the same compound, the growth in [5] was 102%; in [6], 98.5%; in assay [7], 104%; in assay [8] it was 108%; in assay [9] it was 101%; in assay [10] it was 101%. Besides, the growth was 116% in assay [11]; 112% in assay [12]; 109% in assay [13]; 120% in assay [14]; 102% in assay [18]; 115% in [15].
For the compound `COc1ccc(Nc2[nH]n(C3=Nc4ccccc4Sc4ccccc43)c(=O)c2C#N)cc1`, the growth in [1] is 59.4%; in assay [2] it was 50.1%; in assay [3], 35.6%; in [4] it was 65.9%; in assay [19], 40.3%; in assay [5], 50.2%. The growth in assay [6] was 46.5%; in [7], 70.8%; in [8], 37%; in [9] it was 40.2%; in assay [10], 102%; in assay [11] it was 47.5%. Moreover, the growth in assay [12] was 53.5%; in assay [13], 55.1%; in assay [14], 52.4%; in [15], 45.2%.
Turning to `Cc1ccc(-c2nnc(COc3ccc(-c4nnc(N)s4)cc3)o2)cc1`, the growth in assay [1] is 104%; in assay [2], 82.2%; in assay [3], 91.7%; in [4], 106%; in assay [16], 94.8%; in assay [17], 103%. The growth in [5] was 47.7%; in [7], 5.12% (active); in [9] it was 100%; in [10], 113%; in assay [11], 58%; in [12], 80.7%. In addition, the growth in assay [13] was 108%; in [14], 98.1%; in [18], 85%; in assay [15], 95%.
As to `COc1c(Cl)ccc2c(-c3nc4cc(Cl)c(F)cc4s3)cc(=O)oc12`, the growth is 37.7% in assay [1]; 96.3% in assay [2]; -88.8% (active) in [3]; 47.8% in [19]; 34.4% in [16]; 107% in assay [17]. Also, the growth was -68% (active) in assay [5]; 44.3% in assay [6]; 23.2% in assay [7]; 49% in assay [8]; 62.5% in assay [9]; 104% in assay [12]. The growth in assay [13] was -59.8% (active); in assay [14], 75.5%; in assay [18], 100%; in assay [15], 33%.
In the case of `COc1ccc(/C=C2\CN(Cc3cn(CCCNc4ccnc5cc(Cl)ccc45)nn3)C/C(=C\c3ccc(OC)c(OC)c3)C2=O)cc1OC`, the growth was 27.7% in [1]; -38% (active) in [2]; 33.2% in assay [3]; 14.3% in assay [4]; 31% in [16]; 23.5% in [17]. Also, the growth in assay [5] was -15.2% (active); in [6], -13% (active); in assay [7], -11.8% (active); in [8], -35.5% (active); in assay [9], 6.8% (active); in assay [10], 2.05% (active). Also, the growth in [11] is 21.3%; in assay [12], 36.5%; in [13], 31.7%; in assay [14], 12.7%; in assay [18], 34%.
As for `CCCCNNC(=O)c1ccc(Br)cc1`, the growth was 44.5% in assay [1]; 75.1% in assay [2]; 25.1% in [3]; 71.4% in [19]; 60.1% in assay [16]; 30.2% in assay [17]. Besides, the growth is 46.6% in assay [5]; 42.1% in assay [6]; 40.9% in [7]; 17.8% in assay [8]; 25.8% in [9]; 41.1% in [10]. Also, the growth was 73.9% in assay [11]; 85% in [12]; 60.1% in assay [13]; 68.8% in assay [14]; 56.8% in assay [18]; 23.5% in [15].
